High-throughput results deposited in PubChem BioAssay by The Scripps Research Institute Molecular Screening Center.
FBW7 act – activators of human E3 ligase FBW7; AlphaScreen FBW7–phospho-cyclin E peptide binding, activator screen; normalized activity (activation), % at 26.1 µM; actives 0.13% (n = 650,000); AID 1259310; in the data active = normalized activity above about 1.9%;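 also: purified mutant Fbw7 with reduced substrate affinity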
MITF primary – human MITF inhibition, primary screen | O75030 | AlphaScreen MITF homodimerization, bead proximity signal | actives 0.91% (n = 650,000) | inhibition, % at 2.6 µM; in the data active = inhibition above about 50%;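 also: 0% = vehicle wells with protein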
Target sequence (O75030 whole entry, looked up): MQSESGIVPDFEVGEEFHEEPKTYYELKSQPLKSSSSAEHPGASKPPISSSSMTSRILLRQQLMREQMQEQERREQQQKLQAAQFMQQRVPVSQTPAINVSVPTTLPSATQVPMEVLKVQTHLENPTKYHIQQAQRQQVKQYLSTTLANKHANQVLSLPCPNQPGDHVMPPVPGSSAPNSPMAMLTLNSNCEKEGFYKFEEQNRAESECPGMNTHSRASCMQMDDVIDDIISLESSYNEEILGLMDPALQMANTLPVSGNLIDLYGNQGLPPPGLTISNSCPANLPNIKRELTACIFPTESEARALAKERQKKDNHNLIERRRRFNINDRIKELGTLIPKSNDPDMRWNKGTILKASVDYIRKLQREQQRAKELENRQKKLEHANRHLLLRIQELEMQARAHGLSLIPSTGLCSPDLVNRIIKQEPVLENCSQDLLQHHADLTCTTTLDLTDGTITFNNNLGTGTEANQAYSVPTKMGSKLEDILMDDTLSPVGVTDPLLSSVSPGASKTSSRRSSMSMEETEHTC
TEAD-YAP inh – TEAD-YAP interaction inhibition | inhibition, % at 9.12 µM | actives 1.4% (n = 640,000) | AID 1259422 | HEK-TIYL cells, TEAD-Gal4/YAP UAS-luciferase luminescence; in the data active = inhibition above about 32%;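 also: 0% = median of test compound wells and 100% = reference inhibitor wells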
GPR151 ag – activates the human receptor GPR151. Q8TDV0. PathHunter beta-arrestin GPR151 cells, luminescence. activation, % at 11.2 µM. actives 1% (n = 650,000); in the data active = activation above about 4.9%;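 also: 0% = median of compound wells and 100% = cells with positive control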
Active calls of the source: *; . = no result shown. An excerpt weighted towards active compounds, which were near 3.5% of everything screened.

SMILES	FBW7 act	MITF primary	TEAD-YAP inh	GPR151 ag
O=C1c2c(Cl)c(Cl)c(Cl)c(Cl)c2C(=O)N1c1ccc2oc(-c3ccccc3)nc2c1	0	6	-1	0
O=C1NC(=S)NC(=O)C1=Cc1ccc(N2Cc3ccccc3C2)cc1	0	21	9	-1
c1ccc2[nH]c(SCCCCSc3nc4ccccc4[nH]3)nc2c1	0	5	-19	0
CCOc1ccc(NC(=O)c2c(NC(=O)CC)sc3c2CCC(C(C)(C)C)C3)cc1 (centres undefined)	0	12	6	0
COc1ccc(C2CC(=O)C3=C(C2)NC(C)=C(C(=O)OC(C)C)C3c2ccccc2F)cc1OC (centres undefined)	0	11	43*	0
Cc1nccn1-c1cc(NCCNC(=O)Nc2ccc(F)c(Cl)c2)ncn1	0	3	78*	0
CCOC(=O)c1c(C)[nH]c(C)c1C(=O)CCl	0	7	71*	-1
N#CCOc1ccc(/C=N/NC(=O)CCSc2ccccc2)cc1	0	-2	2	0
Cc1ccc(-c2ncn(-c3ccc(Nc4ncc(F)c(-c5cnn(C)c5)n4)cc3)n2)cn1	0	11	46*	-2
O=C1CCCN1CCCNc1nc(-c2ccc(N3CCOCC3)nc2)nc2c1ncn2-c1ccccc1	0	5	48*	1
Cn1c(=O)c([N+](=O)[O-])c(NCCCN2CCOCC2)c2ccccc21	0	9	-1	0
COc1ccc(/C(C)=N\NC(=O)c2cc(-c3c(C)nn(-c4ccccc4)c3C)n[nH]2)cc1	0	15	44*	-1
COC(=O)Cn1cc(/C=C2/C(=O)NC(=O)N(c3cccc(C)c3C)C2=O)c2ccccc21	0	23	-15	1
CCOc1ccc2nc(SCC(=O)NCC3CCCO3)c(C#N)cc2c1 (centres undefined)	0	6	-2	-1
CC(=O)NC(C(=O)OCC(=O)N(c1ccccc1)c1ccccc1)C(C)C (centres undefined)	0	8	-7	0
c1cn(CCCNc2cc(-c3ccc(OC4CCCCO4)cc3)ncn2)cn1 (centres undefined)	0	20	50*	-1
CSc1ccc(C(=O)N2CCOc3ccc(CN4CCN(C(C)=O)CC4)cc3C2)cc1	0	9	-5	1
CC1CCN(Cc2nnnn2CCCC(=O)NCCCc2cccnc2)CC1	0	2	7	-1
CC(C)n1cnc2c(NCc3nc4ccccc4[nH]3)nc(N3CCC(N4CCOCC4)CC3)nc21	0	9	63*	0
CCCCCCCCNC(=O)c1ccc([N+](=O)[O-])o1	0	1	35*	0
CN(C)c1ccc(C(=O)N2CCOCC2)cc1	1	7	5	-1
O=C(/C=C\c1ccc([N+](=O)[O-])cc1)Nc1nnc(-c2ccccc2)o1	0	0	-6	0
Cc1nc(C)c(C(=O)/C=C(\O)C(=O)O)s1	0	8	-1	2
C#CCNC(=O)c1c(C(F)(F)F)nc2ccc(C)cn12	0	3	-4	-1
Cc1ccc(NC(=O)O/N=C\c2ccc(N(C)C)cc2)cc1	0	-21	34*	1
SMILES	FBW7 act	MITF primary	TEAD-YAP inh	GPR151 ag
Cc1cccc(Cc2cnc(NC(=O)COc3ccccc3C)s2)c1	0	-2	54*	1
c1ccc(OCCNc2ncnc3nc(-c4ccc(N5CCOCC5)nc4)[nH]c23)cc1	11*	-3	-19	-1
Cc1ccc(CNC(=O)CC2C(=O)NCCN2Cc2ccccc2C)s1 (centres undefined)	0	17	-2	1
NC(=O)c1ccc(-c2cc(C(=O)NCc3cccc(C(F)(F)F)c3)ccn2)cc1	0	-2	14	-1
COc1ccc(C(=O)NC(=S)Nc2cccc(C(=O)O)c2)cc1	0	-1	61*	2
N#CC(C#N)C(CC(=O)c1ccc(Br)cc1)c1cccs1 (centres undefined)	0	6	-25	-1
CCC(O)/C=C/C=C\C/C=C\C/C=C\C/C=C\C/C=C\CCC(=O)O (centres undefined)	.	7	.	-2
CCOC(=O)C1=CN(C(C)C)C=C(C(=O)OCC)C1c1cccc(OC)c1	8.5*	-42	-2	1
CC(C)Cc1ccc(-c2cc(C(=O)N/N=C/c3ccncc3)[nH]n2)cc1	0	6	45*	0
CCOC(=O)/C(C#N)=N\Nc1ccccc1OC	0	-2	-7	0
CC(=O)c1cn(CC(=O)Nc2ccc(C)cc2C)c2ccccc12	0	2	40*	0
COc1ccc(N2CCN(CC(=O)N3c4ccccc4CC3C)CC2)cc1 (centres undefined)	1	65*	5	1
CC(C)n1c(NCCN2CCOCC2)nc2c(Nc3ccccc3)ncnc21	0	3	41*	-4
O=C(Nc1ccc(-c2nc3ccccc3s2)cc1)C1CC1	0	14	79*	-3
CCCCOc1ccc(S(=O)(=O)N2CCSC2c2ccccc2Cl)cc1 (centres undefined)	0	-2	6	2
COc1cc(NC(=O)c2cccc(-n3cc(Nc4nc5ccccc5[nH]4)cn3)c2)cc(OC)c1OC	0	8	34*	1
O=C1CN(C(=O)c2cc([N+](=O)[O-])ccc2Cl)c2ccccc2N1	0	-1	59*	0
Cc1cc2c(cc1C)CN(c1cccc(C(=O)O)c1)C2	0	9	34*	-1
O=C(NC1CC1)c1ccc(-c2nc(NCCO)c3ncn(C4CCCCC4)c3n2)cc1	0	19	11	1
CCN1CCN(CCCCOc2cccc3ccccc23)CC1	0	35	3	0
COc1cc(C2C3=C(CC(C)(C)CC3=O)OC3=C2C(=O)CC(C)(C)C3)ccc1OCc1ccc(F)cc1	2.0*	21	-5	-2
CC(=O)Nc1ccc(NC(=O)c2ccnc(Nc3ccc(N4CCOCC4)cc3)c2)cc1	0	1	-4	-2
CC(=O)N/C(=N\c1nc(C)cc(C)n1)Nc1cccc(C)c1	1	13	3	0
CCCCn1c(Cc2ccccc2)nnc1SCC(=O)N1CCCC1	0	-3	-6	0
CC(C)CC(c1nnnn1Cc1cccs1)N1CCC(C(N)=O)CC1 (centres undefined)	0	-4	-9	1
SMILES	FBW7 act	MITF primary	TEAD-YAP inh	GPR151 ag
COC(=O)C1=CN(CC23CC4CC(CC(C4)C2)C3)C=C(C(=O)OC)C1c1ccsc1	1.9*	-8	-3	-1
COC(=O)c1ccc(Nc2cc(C)nc3c(C)cc(C)cc23)cc1	0	-7	49*	0
O=C(CCCSc1ccc(Cl)cc1)Nc1nc(-c2ccccn2)cs1	-1	12	39*	0
CCn1cnc2c(Nc3ccc(F)cc3)ncnc21	1	14	34*	-10
COc1cc(SC)ccc1C(=O)N1CCN(Cc2ccc3c(c2)OCO3)CC1	0	7	32*	1
Cc1cccc(-c2nc3ccccc3c(=O)n2NC(=O)c2ccccc2Cl)c1	0	-6	8	1
CCCCC(C(=O)O)N1C(=O)/C(=C\c2ccc(C)o2)SC1=S (centres undefined)	-1	26	7	0
Cc1ccc(Cl)cc1N1CCN(C(=O)c2ccc(=O)[nH]c2)CC1	0	13	11	3
CCN(CC)S(=O)(=O)c1cccc(C(=O)Oc2cccc(NC(=O)c3cccc(OC)c3)c2)c1	0	-2	26	-4
